# Values joined by “and” are separate entries in the source; they are usually repeats but may differ in a detail not shown here. Equal values may be shown once. Records with an inconclusive call do not appear. Active and inactive are the calls of the source. Unless noted, the call rests on the fitted dose curve; in most records, active means well fitted curve in the direction sought with a large enough effect; inconclusive means small, poorly fitted or top-dose-only effect, or another doubt; inactive means no such curve, though single readings can be large; an effect the other way counts as inactive or inconclusive.
# Experiments:
# [1] = qHTS to identify inhibitors of the type 1 interferon - major histocompatibility complex class I in skeletal muscle: primary screen against the NCATS Mechanism Interrogation Plate v5.0 (MIPE) Libary (AID 1347411); further: nearly all actives have a fitted effect of over 65% in size; further: potency means the concentration at half of the fitted maximal effect;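 on activity change, negative = inhibition: plate controls were vehicle for no effect and reference inhibitor for full effect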
# Method in brief: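 Cells were genome-edited human myoblasts carrying a HiBit tag on endogenous HLA-B. They were treated with IFN-beta (4.0 ng/ml) and titrated compounds (top 46 uM) for 24 hrs before lytic HiBiT detection.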
# [2] = Primary qHTS for inhibitors of nuclear receptor binding SET domain protein 2 (NSD2) in an isogenic RCH-ACV NSD2 p.E1099K mutant (9B) (AID 1645876); further: nearly all actives have a fitted effect of over 70% in size; further: potency means the concentration at half of the fitted maximal effect
# [3] = Primary qHTS for inhibitors of nuclear receptor binding SET domain protein 2 (NSD2) in an RCH-ACV wild type WT cells (2C) (AID 1645877); further: nearly all actives have a fitted effect of over 70% in size; further: potency means the concentration at half of the fitted maximal effect
# [4] = target: Glutathione peroxidase 1 (Homo sapiens) (UniProt P07203); assay: Primary qHTS Assay for Inhibitors of Recombinant Selenoprotein Glutathione Peroxidase 1 (GPX1) (AID 1845191); further: nearly all actives have a fitted effect of over 65% in size
# Sequence of Glutathione peroxidase 1 (Homo sapiens) (P07203 whole entry, looked up): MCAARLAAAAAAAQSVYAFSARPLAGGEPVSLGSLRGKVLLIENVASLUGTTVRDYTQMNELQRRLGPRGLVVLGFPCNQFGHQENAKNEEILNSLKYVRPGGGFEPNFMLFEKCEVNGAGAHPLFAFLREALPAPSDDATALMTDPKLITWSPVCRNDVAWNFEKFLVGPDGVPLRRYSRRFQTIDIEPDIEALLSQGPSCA
# Method in brief: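 Recombinant GPX1 (10 nM final) was preincubated with compound for 30 min at room temperature, then reacted with 1 mM GSH, 0.5 mM CHP, 0.5 mM NADPH and 100 nM glutathione reductase; NADPH fluorescence (340/450 nm) was read at 0 and 15 min.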
# [5] = target: Phospholipid hydroperoxide glutathione peroxidase GPX4 (Homo sapiens) (UniProt P36969); assay: Primary qHTS Assay for Inhibitors of Recombinant Selenoprotein Glutathione Peroxidase 4 (GPX4) (AID 1845192); conditions: outcome: dose series up to 50 µM unless noted; further: nearly all actives have a fitted effect of over 65% in size; on activity change, negative = inhibition: on the % scale 0 is the no-effect control and ±100 the full control effect
# Sequence of Phospholipid hydroperoxide glutathione peroxidase GPX4 (Homo sapiens) (P36969 whole entry, looked up): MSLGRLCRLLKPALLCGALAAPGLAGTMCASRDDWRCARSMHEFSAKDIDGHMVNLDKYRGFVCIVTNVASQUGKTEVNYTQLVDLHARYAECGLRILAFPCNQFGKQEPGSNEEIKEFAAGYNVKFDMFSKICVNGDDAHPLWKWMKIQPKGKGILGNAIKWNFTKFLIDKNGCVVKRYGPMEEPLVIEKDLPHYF
# Method in brief: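 GR-coupled readout: 100 nM GR, 1 mM GSH, 0.5 mM NADPH; NADPH fluorescence (ex 340/em 450 nm) read at t=0 and after 15 min RT. GPX4 200 nM, preincubated 30 min with compound; substrate 0.5 mM CHP.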
# [6] = qHTS drug screen for cell cycle checkpoint inhibitors in PARPi-resistant BRCA-mutant ovarian cancer cell lines. (AID 1963452; calls by dose curve; further: potency means the concentration at half of the fitted maximal effect); conditions: PEO1/OlaR viability, CellTiter-Glo luminescence, 96 h; for Z-AUC: stronger effect = lower value
# Method in brief: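 PEO1, PEO4 and PEO1/OlaR ovarian cancer cells, 600 per well, exposed 96 h at 37C to a dilution series. Viability read by CellTiter-Glo luminescence, normalized to DMSO and empty wells; activity summarized as Z-AUC.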
# [7] = qHTS assay to identify inhibitors of the type 1 interferon - major histocompatibility complex class I in skeletal muscle: Counter screen cell viability and HiBit confirmation (AID 1347412); conditions: iHSKM muscle cells + IFN-b, HiBiT or CellTiter-Glo, 24 h; for activity change, negative = inhibition: at 45.9 µM (top of the series); further: potency means the concentration at half of the fitted maximal effect; on activity change, negative = inhibition: on the % scale 0 is the no-effect control and ±100 the full control effect; on all read-outs here: nearly all actives have a fitted effect of over 60% in size
# Method in brief: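 HLA-B*08:01–HiBiT knock-in immortalized human myoblasts (C25cl48) stimulated with 4.0 ng/ml human IFN-beta and dosed with compound in a 12-point 1:3 titration (top final 46 uM). After 24 hrs at 37 C, HiBiT lytic luminescence or CellTiter Glo ATP read out.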
# [8] = target: Calcium and integrin-binding protein 1 (Homo sapiens) (UniProt Q99828); assay: Primary qHTS for Identification of Calcium Integrin Binding Protein 1 (CIB1) Competitor (AID 1508620);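 further: GST tagged CIB1 binding a fluorescein labelled alphaIIb integrin peptide tracer; top concentration of the series differs between compounds; on the % scale 0 is the no-effect control and ±100 the full control effect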
# Sequence of Calcium and integrin-binding protein 1 (Homo sapiens) (Q99828 whole entry, looked up): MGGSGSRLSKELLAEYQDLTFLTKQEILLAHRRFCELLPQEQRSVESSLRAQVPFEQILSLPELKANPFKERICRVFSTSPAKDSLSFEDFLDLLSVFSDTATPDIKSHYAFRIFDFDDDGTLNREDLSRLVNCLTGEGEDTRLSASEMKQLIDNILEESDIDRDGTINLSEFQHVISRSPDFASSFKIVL
# Method in brief: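 Fluorescence polarization competition: CIB1-GST (1 uM final) preincubated with compound 15 min at room temperature, then FITC-labeled alphaIIb peptide (100 nM final) added for another 15 min. Polarization read at Ex 480/Em 540.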
# [9] = target: Cytochrome P450 2D6 (Homo sapiens) (UniProt P10635); assay: Cytochrome P450 family 2 subfamily D member 6 (CYP2D6) small molecule antagonists: luciferase biochemical (cell-free) qHTS assay (AID 1645840; active means well fitted curve in the direction sought with a large enough effect in the repeat runs; an effect the other way counts as inactive or inconclusive; further: nearly all actives have a fitted effect of over 55% in size; further: potency means the concentration at half of the fitted maximal effect)
# Sequence of Cytochrome P450 2D6 (Homo sapiens) (P10635 whole entry, looked up): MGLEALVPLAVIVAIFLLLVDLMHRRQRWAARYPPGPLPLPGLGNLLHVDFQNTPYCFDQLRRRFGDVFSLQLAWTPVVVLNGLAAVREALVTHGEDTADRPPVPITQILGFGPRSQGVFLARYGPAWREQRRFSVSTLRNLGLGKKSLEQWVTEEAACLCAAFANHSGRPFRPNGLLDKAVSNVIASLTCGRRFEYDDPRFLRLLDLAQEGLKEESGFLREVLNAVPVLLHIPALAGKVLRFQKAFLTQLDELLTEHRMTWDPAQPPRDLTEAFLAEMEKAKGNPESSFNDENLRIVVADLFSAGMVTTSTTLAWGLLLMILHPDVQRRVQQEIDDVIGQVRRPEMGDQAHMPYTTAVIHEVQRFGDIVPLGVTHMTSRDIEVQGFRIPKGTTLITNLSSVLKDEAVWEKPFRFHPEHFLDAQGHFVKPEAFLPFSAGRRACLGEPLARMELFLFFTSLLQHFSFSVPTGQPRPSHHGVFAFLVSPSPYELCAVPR
# Method in brief: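 P450-Glo luminescent screen: recombinant CYP2D6 enzyme–proluciferin substrate mix preincubated with compound 10 min at room temperature, then NADPH regeneration added for 1 h at room temperature. Detection reagent added for 20 min; luciferin light read as relative luminescence units.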
# [10] = target: Cytochrome P450 2C9 (Homo sapiens) (UniProt P11712); assay: Cytochrome P450 family 2 subfamily C member 9 (CYP2C9) small molecule antagonists: luciferase biochemical (cell-free) qHTS assay (AID 1645842; active means well fitted curve in the direction sought with a large enough effect in the repeat runs; an effect the other way counts as inactive or inconclusive; further: nearly all actives have a fitted effect of over 55% in size; further: potency means the concentration at half of the fitted maximal effect)
# Sequence of Cytochrome P450 2C9 (Homo sapiens) (P11712 whole entry, looked up): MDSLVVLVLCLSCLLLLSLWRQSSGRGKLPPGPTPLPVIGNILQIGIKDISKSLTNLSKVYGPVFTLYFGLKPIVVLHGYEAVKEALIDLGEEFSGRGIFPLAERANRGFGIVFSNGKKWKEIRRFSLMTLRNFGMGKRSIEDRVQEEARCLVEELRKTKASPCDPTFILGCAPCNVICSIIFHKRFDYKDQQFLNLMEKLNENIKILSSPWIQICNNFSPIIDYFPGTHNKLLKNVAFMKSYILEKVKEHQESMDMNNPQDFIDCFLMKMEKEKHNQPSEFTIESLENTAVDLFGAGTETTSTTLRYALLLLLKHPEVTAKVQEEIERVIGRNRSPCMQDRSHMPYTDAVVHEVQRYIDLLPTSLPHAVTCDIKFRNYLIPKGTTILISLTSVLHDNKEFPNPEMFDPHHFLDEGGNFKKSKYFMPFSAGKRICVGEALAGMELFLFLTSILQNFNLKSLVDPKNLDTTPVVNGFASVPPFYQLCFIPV
# Method in brief: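 Luminescence, after 20 min with luciferin detection reagent, reflected CYP2C9 turnover during a 1 h NADPH-driven reaction at 37C. Enzyme-substrate mix contained 0.4% bovine serum albumin and was preincubated with compound 10 min at room temperature.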
# [11] = NCATS anti-infectives library activity on HEK293 viability as a counter-qHTS vs the C. elegans viability qHTS (AID 1745854);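 further: HEK293 cells exposed to compounds for 24 hr before the viability read; on the % scale 0 is the no-effect control and ±100 the full control effect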
# Method in brief: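 Cytotoxicity in human HEK293 cells is measured by ATP-dependent CellTiter-Glo luminescence following a 24 hr incubation with titrated library compounds at 37C. Top final concentration is 41.7 uM.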
# [12] = qHTS Assay for Lipid Storage Modulators (AID 1519; calls by dose curve); conditions: Drosophila S3 cells, BODIPY lipid droplet/cell ratio, laser cytometry, cells loaded with oleic acid
# Method in brief: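 Cells seeded at 5,000 per well were treated with compounds over a concentration series and loaded with oleic acid (400 uM, as added). Lipid droplet fluorescence (488 nm excitation, 500-530 nm channel) was read by laser-scanning cytometry and normalized to 20 uM Triacsin C.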
# [13] = measured here: PEO1 parental Z-AUC
structure (smiles),measurement,setting,value
CS[C@H]1SC[C@@H]2C(=O)N(C)[C@H](C(C)C)C(=O)OC[C@H](NC(=O)c3cnc4ccccc4n3)C(=O)N[C@H](C)C(=O)N(C)[C@H]1C(=O)N(C)[C@H](C(C)C)C(=O)OC[C@H](NC(=O)c1cnc3ccccc3n1)C(=O)N[C@H](C)C(=O)N2C,Potency,[1],0.0104 µM (active)
same,Potency,[2],0.0015 µM (active)
same,Potency,[3],0.001 µM (active)
same,Potency,[4],inactive
same,Potency,[5],inactive
same,Potency,[6],0.0087 µM (active)
same,Z-AUC,[6]; [13],-3.58
same,Z-AUC,[6]; measured here: PEO4 Z-AUC,-3.11
same,Potency,[7]; HiBiT,0.0125 µM (active)
same,"activity change, negative = inhibition",[7]; Viability,4.37% (inactive)
Fc1cccc(-n2cnc3c(NCc4nc5c(F)c(F)ccc5[nH]4)nc(N4CCOCC4)nc32)c1,Potency,[1],0.523 µM (active)
same,Potency,[2],0.166 µM (active)
same,Potency,[3],0.166 µM (active)
same,Potency,[4],inactive
same,Potency,[5],inactive
same,Z-AUC,[6],-1.76 (inactive)
same,Z-AUC,[6]; [13],-2.45
same,Z-AUC,[6]; measured here: PEO4 Z-AUC,-2.33
same,Potency,[7]; HiBiT,0.442 µM (active)
same,"activity change, negative = inhibition",[7]; Viability,-14.7% (inactive)
C[C@@H]1CC(=O)Nc2cccc(-c3cnn(C(C)(C)C)c3)c2N1,Potency,[1],inactive
same,Potency,[8],inactive
same,Potency,[2],6.61 µM (active)
same,Potency,[4],inactive
same,Potency,[5],inactive
same,Z-AUC,[6],-0.505 (inactive)
same,Z-AUC,[6]; [13],-0.577
same,Z-AUC,[6]; measured here: PEO4 Z-AUC,-0.924
CC1(C)OC2=C(C(=O)c3ccccc3C2=O)[C@H](NCc2ccccc2)[C@@H]1O,Potency,[1],9.3 µM (active)
same,Potency,[2],7.42 µM (active)
same,Potency,[4],inactive
same,Potency,[5],inactive
same,Z-AUC,[6],0.63 (inactive)
same,Z-AUC,[6]; [13],1.22
same,Z-AUC,[6]; measured here: PEO4 Z-AUC,1.45
same,Potency,[7]; HiBiT,9.91 µM (active)
same,Potency,[7]; Viability,14 µM (active)
Cc1cccc(/C=N/Nc2cc(N3CCOCC3)nc(OCCc3ccccn3)n2)c1,Potency,[1],inactive
same,Potency,[9],10.7 µM (active)
same,Potency,[10],7.56 µM (active)
same,Potency,[2],0.468 µM (active)
same,Potency,[3],0.296 µM (active)
same,Potency,[11],inactive
same,Potency,[4],inactive
same,Potency,[5],inactive
same,Z-AUC,[6],0.655 (inactive)
same,Z-AUC,[6]; [13],0.0151
same,Z-AUC,[6]; measured here: PEO4 Z-AUC,0.106
Clc1cccc(-c2ccc(-c3nnc(CCCc4ccc5cccnc5n4)o3)cc2)c1,Potency,[1],inactive
same,Potency,[8],inactive
same,Potency,[2],inactive
same,Potency,[3],inactive
same,Potency,[4],inactive
same,Potency,[5],inactive
same,Z-AUC,[6],1.61 (inactive)
same,Z-AUC,[6]; [13],1.52
same,Z-AUC,[6]; measured here: PEO4 Z-AUC,1.67
Cc1c(CN2CCN(C(=O)[C@H](C)O)CC2)sc2c(N3CCOCC3)nc(-c3cnc(N)nc3)nc12,Potency,[1],0.262 µM (active)
same,Potency,[9],inactive
same,Potency,[10],inactive
same,Potency,[2],0.0417 µM (active)
same,Potency,[3],0.0742 µM (active)
same,Potency,[4],inactive
same,Z-AUC,[6],0.0318 (inactive)
same,Z-AUC,[6]; [13],0.386
same,Z-AUC,[6]; measured here: PEO4 Z-AUC,0.839
CNc1nc(-c2ccc3c(N)n[nH]c3c2)cc(N2C[C@@H](C(=O)NC3CCCCC3)CC[C@H]2C)n1,Potency,[1],13.1 µM (active)
same,Potency,[2],0.525 µM (active)
same,Potency,[3],0.833 µM (active)
same,Potency,[4],inactive
same,Potency,[5],inactive
same,Z-AUC,[6],-1.31 (inactive)
same,Z-AUC,[6]; [13],0.449
same,Z-AUC,[6]; measured here: PEO4 Z-AUC,-0.0883
same,Potency,[7]; HiBiT,31.3 µM (active)
COc1ccc(N2C(=O)N(c3c(C)cccc3Cl)Cc3cnc(Nc4ccc(C5CCN(C)CC5)cc4OC)nc32)nc1,Potency,[1],14.7 µM (active)
same,Potency,[2],3.32 µM (active)
same,Potency,[3],3.72 µM (active)
same,Potency,[4],inactive
same,Potency,[5],inactive
same,Z-AUC,[6],-1.61 (inactive)
same,Z-AUC,[6]; [13],-1.1
same,Z-AUC,[6]; measured here: PEO4 Z-AUC,-0.332
same,Potency,[7]; HiBiT,14 µM (active)
C[C@H]1CC2[C@@H]3CCC4=CC(=O)C=C[C@]4(C)[C@@]3(F)[C@@H](O)C[C@]2(C)[C@@]1(O)C(=O)CO (some centres not stated),"activity change, negative = inhibition",[12]; at 57.5 µM (top of the series),-0.272% (inactive)
same,max response,[12]; measured here: cell count channel max response,-0.0442%
same,max response,[12]; measured here: lipid channel max response,0.965%
same,Potency,[1],inactive
same,Potency,[2],inactive
same,Potency,[4],inactive
same,Potency,[5],inactive
same,Z-AUC,[6],-1.28 (inactive)
same,Z-AUC,[6]; [13],-0.45
same,Z-AUC,[6]; measured here: PEO4 Z-AUC,-0.996
Cc1cc(-n2c(=O)ccc3cnc4[nH]ccc4c32)ccc1F,Potency,[1],4.15 µM (active)
same,Potency,[2],18.6 µM (active)
same,Potency,[4],inactive
same,Potency,[5],inactive
same,Z-AUC,[6],-0.465 (inactive)
same,Z-AUC,[6]; [13],0.0709
same,Z-AUC,[6]; measured here: PEO4 Z-AUC,0.281
same,Potency,[7]; HiBiT,3.52 µM (active)
same,"activity change, negative = inhibition",[7]; Viability,5.99% (inactive)
O=C(/C=C/c1cccnc1)NCCCCC1CCN(C(=O)c2ccccc2)CC1,Potency,[1],inactive
same,Potency,[9],16.9 µM (active)
same,Potency,[10],13.5 µM (active)
same,Potency,[2],0.0019 µM (active)
same,Potency,[3],0.0047 µM (active)
same,Potency,[4],inactive
same,Potency,[5],inactive
same,Potency,[6],0.0436 µM (active)
same,Z-AUC,[6]; [13],-2.84
same,Z-AUC,[6]; measured here: PEO4 Z-AUC,-2.61
CN(CCOc1ccc(C[C@H](Nc2ccccc2C(=O)c2ccccc2)C(=O)O)cc1)c1ccccn1,Potency,[1],inactive
same,Potency,[2],inactive
same,Potency,[3],inactive
same,Potency,[4],inactive
same,Z-AUC,[6],0.115 (inactive) and 0.904 (inactive)
same,Z-AUC,[6]; [13],0.442 and 0.488
same,Z-AUC,[6]; measured here: PEO4 Z-AUC,0.445 and 0.87
C[C@H](NC(=O)/C(C#N)=C/c1cccc(Br)n1)c1ccccc1,Potency,[1],10.4 µM (active)
same,Potency,[2],14.8 µM (active)
same,Potency,[3],14.8 µM (active)
same,Potency,[4],inactive
same,Potency,[5],inactive
same,Z-AUC,[6],0.178 (inactive)
same,Z-AUC,[6]; [13],-0.139
same,Z-AUC,[6]; measured here: PEO4 Z-AUC,-0.487
same,Potency,[7]; HiBiT,7.01 µM (active)
same,"activity change, negative = inhibition",[7]; Viability,17% (inactive)
Cc1c[nH]c2nc(Nc3ccc(N4CCN(C)CC4)c(F)c3)nc(-c3cccc(CC#N)c3)c12,Potency,[1],2.34 µM (active)
same,Potency,[2],0.525 µM (active)
same,Potency,[3],0.332 µM (active)
same,Potency,[4],inactive
same,Potency,[5],inactive
same,Z-AUC,[6],-0.269 (inactive)
same,Z-AUC,[6]; [13],-0.34
same,Z-AUC,[6]; measured here: PEO4 Z-AUC,-0.115
same,Potency,[7]; HiBiT,1.76 µM (active)
Cc1ccc(-n2c(C)cc(-c3nnc4n3CCCCC4)c2C)cc1,Potency,[1],inactive
same,Potency,[8],inactive
same,Potency,[2],18.6 µM (active)
same,Potency,[3],18.6 µM (active)
same,Potency,[4],inactive
same,Z-AUC,[6],1.28 (inactive)
same,Z-AUC,[6]; [13],1.19
same,Z-AUC,[6]; measured here: PEO4 Z-AUC,1.13

# — PubChem BioAssay (NCATS)
